The text below walks through data of PubChem BioAssay (Tox21).

Unmarked numbers belong to inactive results. Inconclusive results are not listed. The source made the active and inactive calls. Calls follow the shape of the dose curve; as a rule, active = well fitted curve in the direction sought with a large enough effect in the repeat runs; inconclusive = weak or mixed curves; inactive = no such curve, though single readings can be large; an effect the other way counts as inactive or inconclusive.

Assay [1] in a line: qHTS RealTime-Glo MT Cell Viability Assay in HEK293 cells - 16 hour (AID 1224872). Also: nearly all actives have a fitted effect of over 50% in size. Also: potency is read from the fitted curve at half-maximal effect. The essentials: (§1)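 Nonlytic real-time viability readout: viable cells convert prosubstrate to NanoLuc substrate, giving luminescence proportional to live cell number. HEK293, 600 cells/well, compound added after 5 h, continuous culture at 37 C.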
In general terms: Quantitative high-throughput screening tests each substance at several concentrations.

Assay [2] can be described thus: qHTS RealTime-Glo MT Cell Viability Assay in HepG2 cells - 8 hour (AID 1224873). Also: nearly all actives have a fitted effect of over 55% in size. The essentials:
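Real-time viability: cells seeded at 600 per well together with NanoLuc and cell-permeant prosubstrate, compounds added after 5 h incubation. Luminescence tracked at 0, 8, 16, 24, 32 and 40 h of exposure.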

Assay [3] in a line: qHTS RealTime-Glo MT Cell Viability Assay in HEK293 cells - 40 hour (AID 1224874). Also: nearly all actives have a fitted effect of over 50% in size. The settings on record: RealTime-Glo luminescence; max response: hits give low values. The essentials:
(§2)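 Kinetic, non-lysing viability readout. Seed HEK293 (600/well) with reagent, incubate 5 h at 37 C/5% CO2, pin 23 nL compound in DMSO, incubate at 37 C, read luminescence at 0, 8, 16, 24, 32, 40 h.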

A short description of assay [4]: A CellTox Green Cytotoxicity Assay to monitor cytotoxicity in HEK293 cells - 24 hour (AID 1224875). Also: series mostly up to about 77 µM; nearly all actives have a fitted effect of over 45% in size. The essentials: (§3)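 Real-time, in one plate: 600 HEK293 cells/well with dead-cell DNA dye, pinned compound after 5 h, 37 C incubation over 40 h; viable cells give no appreciable fluorescence.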
A short description of assay [5]: A CellTox Green Cytotoxicity Assay to monitor cytotoxicity in HepG2 cells - 16 hour (AID 1224876). Also: nearly all actives have a fitted effect of over 45% in size. The essentials: (§4)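 Cytotoxicity was tracked as dead-cell DNA fluorescence in HepG2 cells treated with test compounds at 37 C; each time-point value comes from one kinetic series spanning 0, 8, 16, 24, 32 and 40 h.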
The nature of assay [6]: qHTS RealTime-Glo MT Cell Viability Assay in HepG2 cells - 32 hour (AID 1224877). Also: nearly all actives have a fitted effect of over 55% in size. The essentials:
(§5)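 Luminescence read-out: viable HepG2 cells reduce a prosubstrate to a NanoLuc substrate, giving a signal proportional to live cell number. Reads taken at 0, 8, 16, 24, 32 and 40 h of compound exposure at 37 C.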

Assay [7] in a line: A CellTox Green Cytotoxicity Assay to monitor cytotoxicity in HepG2 cells - 40 hour (AID 1224879). Also: nearly all actives have a fitted effect of over 40% in size. The essentials:
as §4

Assay [8] in a line: A CellTox Green Cytotoxicity Assay to monitor cytotoxicity in HEK293 cells - 32 hour (AID 1224881). Also: nearly all actives have a fitted effect of over 40% in size. The essentials:
as §3

Assay [9] in a line: A CellTox Green Cytotoxicity Assay to monitor cytotoxicity in HepG2 cells - 0 hour (AID 1224882). Also: nearly all actives have a fitted effect of over 35% in size. The essentials: as §4
A short description of assay [10]: A CellTox Green Cytotoxicity Assay to monitor cytotoxicity in HepG2 cells - 32 hour (AID 1224883). Also: nearly all actives have a fitted effect of over 50% in size. The essentials:
as §4

Assay [11] is described as follows: A CellTox Green Cytotoxicity Assay to monitor cytotoxicity in HEK293 cells - 8 hour (AID 1224884). Also: nearly all actives have a fitted effect of over 35% in size. The essentials:
as §3

Assay [12] is described as follows: qHTS RealTime-Glo MT Cell Viability Assay in HepG2 cells - 16 hour (AID 1224885). Also: nearly all actives have a fitted effect of over 50% in size. The essentials:
as §5

Assay [13] can be described thus: qHTS RealTime-Glo MT Cell Viability Assay in HEK293 cells - 24 hour (AID 1224886). Also: nearly all actives have a fitted effect of over 50% in size. Also: potency is read from the fitted curve at half-maximal effect. The essentials:
as §1

Assay [14] in a line: qHTS RealTime-Glo MT Cell Viability Assay in HEK293 cells - 8 hour (AID 1224887). Also: nearly all actives have a fitted effect of over 50% in size. Also: potency is read from the fitted curve at half-maximal effect. The essentials: as §2
Assay [15] is described as follows: A CellTox Green Cytotoxicity Assay to monitor cytotoxicity in HEK293 cells - 16 hour (AID 1224888). Also: nearly all actives have a fitted effect of over 35% in size. The essentials: as §3
Assay [16] is described as follows: qHTS RealTime-Glo MT Cell Viability Assay in HepG2 cells - 0 hour (AID 1224889). Also: nearly all actives have a fitted effect of over 50% in size. The essentials:
as §5

Assay [17] in a line: A CellTox Green Cytotoxicity Assay to monitor cytotoxicity in HepG2 cells - 8 hour (AID 1224890). Also: nearly all actives have a fitted effect of over 45% in size. The essentials:
as §4

A short description of assay [18]: qHTS assay to identify small molecule antagonists of the estrogen receptor alpha (ER-alpha) signaling pathway using the BG1 cell line in the presence of 0.1 nM 17-beta-estradiol - cell viability counter screen (AID 1259241). Also: nearly all actives have a fitted effect of over 40% in size. The essentials:
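Estradiol-stimulated (0.1 nM) VM7Luc4E2 cells exposed to compounds 22 hr; viability measured by fluorescence of cleaved CellTiter-Fluor substrate after 30 min.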

Assay [19] in a line: A CellTox Green Cytotoxicity Assay to monitor cytotoxicity in HepG2 cells - 24 hour (AID 1224878). Also: nearly all actives have a fitted effect of over 45% in size. The essentials:
as §4

Assay [20] can be described thus: qHTS RealTime-Glo MT Cell Viability Assay in HEK293 cells - 0 hour (AID 1224880). The essentials: as §2
% is scaled to controls: 0 for no effect and ±100 for the full control effect.

In the case of `CC(C)OC(=O)CCCCC(=O)OC(C)C`, the Potency result in assay [1], in assay [7], in [8], in [10], in assay [11] and in [13] was “inactive” each time. The Potency result in [14], in assay [16] and in [18] was “inactive” each time. Besides, the call in assay [2], in assay [4], in assay [5], in assay [6], in assay [9] and in assay [12] was inactive. Moreover, the outcome in assay [15] and in [17] was inactive. In addition, the max response in assay [3] is 13.3%.
In the case of `C=C(C)C1CCC(C)(O)CC1` (centres undefined), the molecule was called inactive in [2], in [4], in assay [5], in assay [6], in assay [19] and in [9]. In addition, the molecule was classed as inactive in assay [12] and in assay [15]. Moreover, in assay [3], the max response was 2.04%. Besides, the Potency result in assay [7], in assay [20], in assay [8], in assay [10], in [11] and in assay [13] was “inactive” throughout. Also, the Potency result in [14], in assay [16] and in assay [18] was “inactive” in each case.
`Cc1cc(NC(=O)C2=C(O)c3ccccc3S(=O)(=O)N2C)no1`: the call in assay [2], in assay [4], in assay [5], in assay [6], in assay [19] and in assay [9] was inactive. Also, the molecule was called inactive in assay [12], in assay [15] and in assay [17]. Also, in [3], the max response was 4.93%. Moreover, the Potency result in [7], in assay [20], in [8], in assay [10], in [11] and in assay [13] was “inactive” throughout. Also, the Potency entry in [14] and in [18] was “inactive” throughout.
Consider `C[Si](C)(C)C`, for which the Potency entry in assay [1], in assay [7], in assay [20], in assay [8], in [10] and in assay [11] was “inactive” each time. For the same molecule, the Potency result in assay [13], in [14], in assay [16] and in assay [18] was “inactive” throughout. Also, the molecule was classed as inactive in assay [2], in [4], in assay [6], in assay [19], in assay [9] and in [12]. The call in assay [15] and in [17] was inactive.
Consider `COCCc1ccc(OCC2CO2)cc1` (centres undefined), for which the Potency entry in assay [1], in assay [7], in [20], in [8], in assay [10] and in [11] was “inactive” each time. Further, the Potency result in [13], in assay [14], in [16] and in [18] was “inactive” each time. Also, the call in [2], in assay [4], in [6], in [9], in [12] and in assay [15] was inactive. The outcome in assay [17] was inactive.
With `CCN(CC)CC(=O)Nc1c(C)cccc1C`, the Potency is 10.7 µM (active) in assay [1], 9.52 µM (active) in [13] and 10.7 µM (active) in assay [14]. Also, the result in [2], in assay [4], in [5], in [6], in assay [9] and in [12] was inactive. Besides, the call in assay [15] and in assay [17] was inactive. Further, the Potency result in assay [7], in assay [8], in assay [10] and in [18] was “inactive” in each case.
For the molecule `O=C(Nc1ccc(Cl)c(Cl)c1)C1CC1`, the Potency is 9.52 µM (active) in assay [1], 9.52 µM (active) in assay [13] and 19 µM (active) in [14]. The result in assay [2], in [6], in assay [19], in [9], in assay [15] and in assay [17] was inactive. Further, the Potency entry in assay [7], in [20], in [8], in assay [10], in [11] and in assay [16] was “inactive” in each case. Besides, in [18], the Potency result was “inactive”.
With `O=C(OCC1(COC(=O)c2cccnc2)CCCC(COC(=O)c2cccnc2)(COC(=O)c2cccnc2)C1O)c1cccnc1`, the molecule was classed as inactive in assay [2], in [4], in [5], in assay [6], in assay [19] and in assay [9]. For the same molecule, the molecule was classed as inactive in [15] and in assay [17]. For the same molecule, the max response in assay [3] is 1.63%. Also, the Potency entry in assay [7], in assay [20], in assay [8], in [10], in assay [11] and in [13] was “inactive” each time. The Potency result in [14], in assay [16] and in assay [18] was “inactive” each time.
As to `O=C1c2ccccc2C(=O)C1c1ccccc1`, the Potency entry in assay [1], in assay [7], in [20], in assay [8], in [10] and in assay [11] was “inactive” each time. Moreover, the Potency result in [13], in assay [14], in assay [16] and in assay [18] was “inactive” each time. The molecule was classed as inactive in [2], in [4], in assay [6], in assay [9], in [12] and in [15].
